The source of these data is publication PMC6707232.

What all share (test): cross-linking mass spectrometry
Settings in all cases: not determined

Assay [1] addresses COPS3 (UniProt Q9UNS2).
Assay [2] concerns the target ELOB (UniProt Q15370).
For assay [3], the target named is COPS7B (UniProt Q9H9Q2).
Sequence of UniProt Q9H9Q2 (Q9H9Q2 whole entry): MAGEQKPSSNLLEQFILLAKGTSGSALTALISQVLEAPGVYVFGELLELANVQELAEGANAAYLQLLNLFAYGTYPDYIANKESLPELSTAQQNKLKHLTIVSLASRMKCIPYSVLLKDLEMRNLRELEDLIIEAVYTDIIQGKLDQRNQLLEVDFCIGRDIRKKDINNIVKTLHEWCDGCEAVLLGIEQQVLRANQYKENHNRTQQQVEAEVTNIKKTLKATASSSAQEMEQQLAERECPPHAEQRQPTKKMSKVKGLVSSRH

Sequence of COPS2 (P61201 whole entry): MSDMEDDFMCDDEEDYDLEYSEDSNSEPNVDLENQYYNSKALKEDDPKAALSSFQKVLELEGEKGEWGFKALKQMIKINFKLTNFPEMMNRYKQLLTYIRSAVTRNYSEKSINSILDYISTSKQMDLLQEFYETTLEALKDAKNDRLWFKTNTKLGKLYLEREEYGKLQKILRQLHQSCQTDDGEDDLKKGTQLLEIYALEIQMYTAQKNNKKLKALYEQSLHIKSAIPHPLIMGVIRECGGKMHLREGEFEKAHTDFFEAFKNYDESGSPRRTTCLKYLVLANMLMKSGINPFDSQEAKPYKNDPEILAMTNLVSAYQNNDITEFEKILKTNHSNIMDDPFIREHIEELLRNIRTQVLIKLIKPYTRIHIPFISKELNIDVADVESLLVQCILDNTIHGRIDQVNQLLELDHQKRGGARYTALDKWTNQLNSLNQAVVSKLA
Sequence of GPS1 (Q13098 whole entry): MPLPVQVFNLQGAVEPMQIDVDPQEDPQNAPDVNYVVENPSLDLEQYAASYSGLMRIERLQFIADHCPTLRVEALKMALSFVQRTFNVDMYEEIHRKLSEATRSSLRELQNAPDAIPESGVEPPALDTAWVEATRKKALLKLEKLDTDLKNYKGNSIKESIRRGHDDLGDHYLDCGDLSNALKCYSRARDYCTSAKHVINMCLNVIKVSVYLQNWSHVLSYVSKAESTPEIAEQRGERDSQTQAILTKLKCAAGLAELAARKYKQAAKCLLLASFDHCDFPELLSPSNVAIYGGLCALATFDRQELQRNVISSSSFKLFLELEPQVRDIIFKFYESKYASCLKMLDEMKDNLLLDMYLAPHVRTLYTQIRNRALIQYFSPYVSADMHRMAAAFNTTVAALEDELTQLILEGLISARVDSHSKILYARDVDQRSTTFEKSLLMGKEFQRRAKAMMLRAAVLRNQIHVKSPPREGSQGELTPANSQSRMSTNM
Sequence of UniProt Q9UNS2 (Q9UNS2 whole entry): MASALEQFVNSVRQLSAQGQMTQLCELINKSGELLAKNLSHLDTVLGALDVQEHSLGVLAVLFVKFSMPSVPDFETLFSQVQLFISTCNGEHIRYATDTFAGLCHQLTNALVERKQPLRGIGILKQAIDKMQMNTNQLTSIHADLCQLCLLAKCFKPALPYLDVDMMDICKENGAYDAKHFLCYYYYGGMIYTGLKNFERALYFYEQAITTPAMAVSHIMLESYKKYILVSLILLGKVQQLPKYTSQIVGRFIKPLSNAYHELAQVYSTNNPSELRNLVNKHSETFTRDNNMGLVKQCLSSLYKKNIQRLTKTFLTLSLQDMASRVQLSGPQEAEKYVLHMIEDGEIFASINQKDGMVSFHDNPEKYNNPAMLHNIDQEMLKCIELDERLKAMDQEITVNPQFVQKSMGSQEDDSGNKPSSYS
Sequence of UniProt Q15370 (Q15370 whole entry): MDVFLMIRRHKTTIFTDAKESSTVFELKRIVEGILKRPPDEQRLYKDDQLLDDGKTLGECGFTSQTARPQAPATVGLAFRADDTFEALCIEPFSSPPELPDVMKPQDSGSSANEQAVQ

As to GPS1, Q13098, the cross-linked residues result in assay [1] was “K467 - K406”; in assay [2], “K158 - K19”.

Turning to COPS2, P61201, the cross-linked residues result was “K426 - K243” in assay [1] and “K426 - K199” in assay [3].
